Source: PubChem BioAssay
HPGD block: qHTS Assay for Inhibitors of HPGD (15-Hydroxyprostaglandin Dehydrogenase). 15-hydroxyprostaglandin dehydrogenase [NAD(+)] (Homo sapiens), P15428. AID 894, 2007. Potency, µM, inactives show at the top dose activity change, negative = inhibition, most hits filed as inhibitors. purified HPGD, NADH fluorescence kinetic, PGE2 substrate. 150,000 compounds, 4.3% hits
Target sequence (P15428 whole entry, looked up): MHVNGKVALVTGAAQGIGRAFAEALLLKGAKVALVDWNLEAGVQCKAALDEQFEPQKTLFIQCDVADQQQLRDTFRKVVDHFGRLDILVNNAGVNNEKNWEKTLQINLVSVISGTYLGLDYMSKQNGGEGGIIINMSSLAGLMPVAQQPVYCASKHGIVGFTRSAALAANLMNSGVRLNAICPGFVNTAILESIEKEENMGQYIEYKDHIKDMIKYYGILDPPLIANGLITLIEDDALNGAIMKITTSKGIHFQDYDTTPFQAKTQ
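20 nM HPGD preincubated 15 min at room temperature with compound in 50 mM Tris-HCl pH 8, 0.01% Tween 20. Started with 1 mM NAD+ and 30 uM prostaglandin E2; NADH fluorescence (360/450 nm) read 5 times over 30-s intervals, last minus first.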
Tau fluor counter: Counterscreen qHTS for Inhibitors of Tau Fibril Formation, Fluorescence Polarization. 280,000 compounds, 0.93% hits. tau K18 P301L Alexa594 fluorescence, heparin fibrillization. Potency, µM (highest dose often 57.7 µM), for inactives: top-dose activity change, negative = decrease; active = well fitted curve in the direction sought with a large enough effect; inconclusive = small, poorly fitted or top-dose-only effect, or another doubt; inactive = no such curve, though single readings can be large; an effect the other way counts as inactive or inconclusive; also: nearly all actives have a fitted effect of over 55% in size
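Human K18 P301L tau (15 uM unlabeled plus 0.24 uM Alexa 594-labeled, final) in 100 mM sodium acetate pH 7 was mixed with compound and 20 uM heparin and incubated 6 hr at 37 C.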
JMJD2E inh: qHTS Assay for Inhibitors of Human Jumonji Domain Containing 2E (JMJD2E) | AID 2147, 2009 | JMJD2E catalytic domain, FDH-coupled NADH fluorescence (FDH is formaldehyde dehydrogenase) | Potency, µM (top dose mostly 57.1 µM), without a hit: at the top dose activity change, negative = inhibition, usual class: inhibitors | 230,000 compounds, 1.6% hits;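 also: 0% = wells with enzyme and -100% = buffer wells without enzyme; nearly all actives have a fitted effect of over 50% in size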
Tau FP inhib: qHTS for Inhibitors of Tau Fibril Formation, Fluorescence Polarization; Potency, µM (doses to about 57.7 µM), for the others: at the highest dose activity, negative = inhibition, hits mostly inhibitors; 280,000 compounds, 0.39% hits; K18 P301L tau heparin fibrillization, Alexa594 FP, 6 h; Microtubule-associated protein tau (Homo sapiens), P10636; active = well fitted curve in the direction sought with a large enough effect; inconclusive = small, poorly fitted or top-dose-only effect, or another doubt; inactive = no such curve, though single readings can be large; an effect the other way counts as inactive or inconclusive; also: nearly all actives have a fitted effect of over 55% in size
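Compound effects on tau fibrillization are measured by Alexa 594 fluorescence polarization (ex 555, em 632 nm). K18 P301L tau is used at 15 uM with 0.24 uM labeled tracer, and 20 uM heparin induces aggregation over 6 hr at 37 C.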
Tau ThT inhib: qHTS for Inhibitors of Tau Fibril Formation, Thioflavin T Binding | Microtubule-associated protein tau (Homo sapiens), P10636 | recombinant tau K18 P301L (four-repeat tau fragment), heparin-induced fibrillization, ThT fluorescence | Potency, µM (top dose mostly 57.4 µM), without a hit: at the top dose activity, negative = inhibition, actives largely listed as inhibitors | 270,000 compounds, 2.1% hits | AID 1460, 2008; active = well fitted curve in the direction sought with a large enough effect; inconclusive = small, poorly fitted or top-dose-only effect, or another doubt; inactive = no such curve, though single readings can be large; an effect the other way counts as inactive or inconclusive; also: nearly all actives have a fitted effect of over 55% in size
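Aggregation was driven by heparin (20 uM final) acting on recombinant tau […] bearing P301L in 100 mM sodium acetate pH 7; fibrils were detected with Thioflavin T.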
ALDH1A1 block: qHTS Assay for Inhibitors of Aldehyde Dehydrogenase 1 (ALDH1A1); Aldehyde dehydrogenase 1A1 (Homo sapiens), P00352; Purified ALDH1A1, NADH fluorescence, propionaldehyde substrate; Potency, µM (highest dose often 75.3 µM), for inactives: at the highest dose activity, negative = inhibition, actives largely listed as inhibitors; 220,000 compounds, 7.3% hits; AID 1030, 2008;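 also: plate controls were no enzyme wells and a reference inhibitor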
Target sequence (P00352 whole entry, looked up): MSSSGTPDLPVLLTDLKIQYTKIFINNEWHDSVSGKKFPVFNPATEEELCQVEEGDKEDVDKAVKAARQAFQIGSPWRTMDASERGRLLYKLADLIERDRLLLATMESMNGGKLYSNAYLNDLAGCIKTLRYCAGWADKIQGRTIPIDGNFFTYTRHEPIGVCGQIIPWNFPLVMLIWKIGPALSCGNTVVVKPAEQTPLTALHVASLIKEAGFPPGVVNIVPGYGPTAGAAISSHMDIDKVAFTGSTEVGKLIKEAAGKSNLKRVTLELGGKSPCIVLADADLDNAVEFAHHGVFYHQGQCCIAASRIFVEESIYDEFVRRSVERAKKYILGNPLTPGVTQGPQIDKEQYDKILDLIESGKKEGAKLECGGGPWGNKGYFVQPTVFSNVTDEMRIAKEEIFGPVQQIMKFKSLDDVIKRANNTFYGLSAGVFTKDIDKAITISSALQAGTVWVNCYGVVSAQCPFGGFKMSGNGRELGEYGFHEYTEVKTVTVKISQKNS
The depositor's hits bear a star; ? = inconclusive; . = no result given; [ ] = remark or other dose. A selection: hits, their analogues and other compounds. The true share with any hit is near 9.9%. Unless noted, calls follow the shape of the dose curve; as a rule, active = well fitted inhibition curve with a large enough effect (not every such curve was filed as active); inconclusive = small, poorly fitted or top-dose-only effect, or another doubt; inactive = no such curve, though single readings can be large or run the other way. Unless noted, % is scaled to controls: 0 for no effect and ±100 for the full control effect; potency is read from the fitted curve at half-maximal effect.

SMILES	HPGD block	Tau fluor counter	JMJD2E inh	Tau FP inhib	Tau ThT inhib	ALDH1A1 block
Cc1cc(=O)oc2c1ccc1oc(/C(=N/O)c3ccccc3)c(C)c12	12.6µM*	-27.9%	-8.2%	-10.8%	-15.0%	?
Cc1ccc(N=C2NC(=O)/C(=C/c3cccn3C)S2)cc1	.	?	3.4%	2.5%	6.31µM*	.
CC(=O)c1ccc(NC(=O)Cn2cc(S(=O)(=O)Cc3ccccc3Cl)c3ccccc32)cc1	.	?	.	?	-3.4%	.
Cc1ccc(C(=O)NNC(=S)Nc2cccc3ccccc23)s1	.	-27.0%	14.5%	?	12.6µM*	1.3%
Cn1nc(-c2ccc(C(=O)N3CCN(Cc4ccccc4)CC3)cc2)c2ccccc2c1=O	15.8µM*	-9.8%	1.8%	-7.2%	-15.1%	-36.8%
CC(=O)N1CCC(=NNc2ccc(S(N)(=O)=O)cc2[N+](=O)[O-])CC1	.	-15.3%	-4.8%	-2.9%	?	.
CN(Cc1ccccc1)C(=O)CSc1cc(=O)n(C)c2ccccc12	.	-0.3%	?	8.4%	4.1%	12.5%
O=C(CSc1nc(-c2ccccc2)[nH]c1-c1ccc(F)cc1)NC1CCCC1	.	28.2µM*[quencher]	.	11.3%	-14.4%	.
CCOC(=O)c1cc(-c2ccccc2)nn1CCC#N	.	-3.8%	-3.0%	-3.7%	-6.9%	-4.7%
CCOc1ccc(Nc2ccc(N3C(=O)CCC3=O)cc2[N+](=O)[O-])cc1	.	?	2.3%	-4.8%	5.01µM*	4.0%
Cc1ccc([C@H]2Nc3ccc(S(=O)(=O)Nc4cccc(Cl)c4C)cc3[C@H]3C=CC[C@H]32)cc1	.	?	.	-8.4%	12.6µM*	.
O=C1CSC(=S)N1N1C(=O)c2cccc([N+](=O)[O-])c2C1=O	.	-25.0%	-1.5%	?	12.6µM*	7.94µM*
COCCNC(=O)C(C)Oc1ccc(Cl)cc1Cl (stereo unspecified)	31.6µM*	-2.0%	-2.1%	-8.2%	-7.2%	10.5%
COc1cc(C=C(c2nc3ccccc3s2)c2nc3ccccc3s2)cc(OC)c1O	-14.6%	?	-24.2%	16.9%	?	-2.7%
Cc1ccc2c(c1)c1ccc3c(c1n2C)C(=O)C=CC3=O	.	0.891µM*[quencher]	?	?	.	.
O=C(NCCc1ccccc1)C(NS(=O)(=O)c1cccc2nsnc12)c1ccccc1 (stereo unspecified)	-15.7%	-18.2%	2.6%	-1.5%	-8.9%	-8.9%
CNc1oc(-c2cccc3ccccc23)nc1C#N	?	-23.0%	?	10.6%	-11.4%	?
O=c1cc(CSc2nnc(-c3ccco3)o2)c2ccccc2[nH]1	20µM*	-11.0%	-6.9%	-4.3%	-15.2%	-2.5%
CCc1ccc(NC(=O)CN2C(=O)CC(c3ccccc3)Sc3ccccc32)cc1 (stereo unspecified)	.	?	.	-6.1%	-12.1%	.
Oc1ccc2ccccc2c1/C=C\c1ccc2c(Br)cc(Br)c(O)c2n1	-13.2%	.	.	.	.	21.4%[13.5 µM]
CCOC(=O)C1(C)C=C(Nc2cccc(C(=O)O)c2)C(=O)N1c1ccccc1 (stereo unspecified)	.	-13.0%	.	5.1%	-12.2%	.
Cc1cc2c(ncn2Cc2ccccc2)c(N)c1C	.	-7.6%	-2.6%	-7.2%	-0.8%	2.9%
O=C(Cn1c(=O)n(Cc2ccco2)c(=O)c2c3c(sc21)CCCCC3)Nc1ccccc1	?	-12.1%	?	?	?	7.08µM*
COc1cccc(-c2nc(SCC(=O)NCC3CCCO3)c(-c3ccc(Cl)cc3)[nH]2)c1 (stereo unspecified)	.	12.6µM*[quencher]	.	9.1%	?	.
COc1ccccc1/C=C/C(=O)Nc1ccc(N2CCOCC2)cc1	.	?	-16.4%	6.0%	2.51µM*	4.7%
SMILES	HPGD block	Tau fluor counter	JMJD2E inh	Tau FP inhib	Tau ThT inhib	ALDH1A1 block
CCOC(=O)c1nc(Nc2ccc(Nc3ccccc3)cc2)c2ccccc2n1	.	7.08µM*[quencher]	-5.6%	5.3%	5.01µM*	-10.8%
Cc1nc(NCCNC(=O)c2ccco2)c2c(C)c(C)sc2n1	-17.2%	10.0%	?	3.2%	-5.9%	14.1µM*
COc1c(C(CC(C)C)OC(C)=O)ccc2c1C(=O)OCc1cc(C)cc(O)c1O2 (stereo unspecified)	.	?	-2.6%	-8.6%	-17.9%	.
COc1cccc(C(=O)Nc2ccc3nc(N4CCC(C)CC4)cc(C)c3c2)c1	.	12.6µM*[quencher]	.	6.3%	?	.
O=C(/C=C/Nc1ccc(Nc2ccccc2)cc1)c1cccs1	.	7.94µM*[quencher]	-20.0%	?	1.26µM*	?
CC(=O)Nc1ccc(NC(=O)C(C)Oc2ccc(Cl)cc2Cl)cc1 (stereo unspecified)	.	-13.9%	12.5%	-6.3%	-8.1%	5.2%
COc1ccc(C(=O)c2cn(CC(=O)Nc3cc(OC)cc(OC)c3)c3ccc(OC)cc3c2=O)cc1	.	-11.4%	.	2.1%	11.0%	.
Cc1cc(SCC(=O)Nc2cccc(S(N)(=O)=O)c2)c(C)cc1Br	.	?	-15.2%	-13.4%	-12.1%	9.9%
COC(=O)c1ccccc1NC(=O)CSc1nc(-c2ccccc2)cc(C(F)(F)F)n1	.	-24.7%	.	-22.1%	-9.2%	.
O=C(NCc1nnc(SCC(=O)N2CCC(Cc3ccccc3)CC2)o1)c1ccccc1F	-8.6%	-7.4%	-3.4%	10.9%	-9.1%	8.91µM*
Cc1nn2c(-c3ccncc3)ccnc2c1Br	.	0.3%	9.5%	-10.3%	-8.9%	-0.7%
O=C(Nc1ccc([N+](=O)[O-])cc1Cl)c1cc(Cl)ccc1O	-6.1%	?	-1.5%	6.4%	7.08µM*	?
O=C1NCCN(Cc2ccc(F)cc2)C1=O	.	-1.1%	.	2.7%	-2.7%	.
Cc1ccc(Nc2ccc(C(=O)N3CCCC3)cn2)c(C)c1	2.24µM*	-1.9%	-2.9%	6.5%	-9.6%	-2.0%
N#C/C(=C\c1cc2ccccc2nc1N1CCOCC1)C(=O)Nc1ccc(N2CCOCC2)cc1	-20.9%	?	14.9%	-5.6%	14.1µM*	-11.6%
Cc1noc(C)c1S(=O)(=O)N(CC(=O)NCc1ccccc1Cl)c1ccc(C(C)C)cc1	.	-21.1%	.	-10.6%	-13.7%	.
Cn1c(=O)n(CC(=O)O)c(=O)c2c1nc1n2CCCN1c1ccc(Cl)cc1	.	-7.0%	.	4.4%	-2.9%	.
